# Measured values from PubChem BioAssay (NCATS).
# Inconclusive results are not listed. A call without a number means that no potency is given here. Unmarked numbers belong to inactive results. Calls of active or inactive are those of the source. Calls come from the whole dose curve; as a rule, active = well fitted curve in the direction sought with a large enough effect; inconclusive = small, poorly fitted or top-dose-only effect, or another doubt; inactive = no such curve, though single readings can be large; an effect the other way counts as inactive or inconclusive.
# Columns and labels:
# [1] = biological target: Calcium and integrin-binding protein 1 (Homo sapiens) (UniProt Q99828); test: Primary qHTS for Identification of Calcium Integrin Binding Protein 1 (CIB1) Competitor (AID 1508620);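 note: GST tagged CIB1 binding a fluorescein labelled alphaIIb integrin peptide tracer; top concentration of the series differs between compounds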
# How it was run: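 Fluorescence polarization competition: GST-tagged CIB1 (1 uM final) preincubated with compound 15 min at room temperature, then FITC-labelled alphaIIb peptide (100 nM final) added. After 15 min at room temperature, polarization read at Ex 480/Em 540.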
# [2] = Primary qHTS for inhibitors of nuclear receptor binding SET domain protein 2 (NSD2) in an isogenic RCH-ACV NSD2 p.E1099K mutant (9B) (AID 1645876); note: nearly all actives have a fitted effect of over 70% in size
# [3] = Primary qHTS for inhibitors of nuclear receptor binding SET domain protein 2 (NSD2) in an RCH-ACV wild type WT cells (2C) (AID 1645877); note: nearly all actives have a fitted effect of over 70% in size
# Sequence of Calcium and integrin-binding protein 1 (Homo sapiens) (Q99828 whole entry, looked up): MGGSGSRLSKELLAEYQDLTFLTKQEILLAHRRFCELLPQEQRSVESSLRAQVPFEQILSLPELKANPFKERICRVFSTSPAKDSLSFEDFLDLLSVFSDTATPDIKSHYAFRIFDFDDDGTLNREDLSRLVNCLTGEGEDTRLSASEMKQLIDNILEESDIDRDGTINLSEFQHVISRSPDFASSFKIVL
compound,measurement,setting,value
C[C@@H]1O[C@@H](O[C@H]2[C@H](O[C@H]3CC[C@@]4(C)C(CC[C@]5(C)C4CC=C4[C@@H]6CC(C)(C)CC[C@]6(C(=O)O[C@@H]6OC[C@H](O)[C@H](O)[C@H]6O[C@@H]6O[C@@H](C)[C@H](O[C@@H]7O[C@H](CO)[C@@H](O)[C@H](O)[C@H]7O)[C@H](O)[C@H]6O)[C@H](O)C[C@]45C)C3(C)C)O[C@H](CO)[C@@H](O[C@@H]3OC[C@@H](O)[C@H](O)[C@H]3O)[C@@H]2O)[C@H](O)[C@H](O)[C@H]1O (some centres not stated),"activity change, negative = inhibition",[1],-1.57% [at 12.4 µM]
same,"activity change, negative = viability loss",[2],-6.56% [at 9.23 µM]
CC(=O)N1CCc2ccc(O)c(OC3OC(COC4OCC(O)(CO)C4O)C(O)C(O)C3O)c2C1Cc1ccc(O)cc1 (configuration not stated),Potency,[1],inactive
same,Potency,[2],inactive
same,Potency,[3],inactive
CC[C@@H](O)C[C@@H]1C(C)=C[C@@H]2CCCC[C@@H]2[C@@]1(C)C(=O)O,Potency,[1],inactive
same,Potency,[2],inactive
same,Potency,[3],inactive
CC(=O)O[C@H]1CC[C@@]2(C)C(CC[C@@H](C)[C@]23Cc2c(O)cc4c(c2O3)CN([C@@H](CCC(=O)O)C(=O)O)C4=O)C1(C)C (some centres not stated),Potency,[1],inactive
same,Potency,[2],inactive
same,Potency,[3],inactive
C=C1CCC2C(C)(C)C(O)CCC2(C)C1CCC(C)CCOC(C)=O (configuration not stated),Potency,[1],inactive
same,Potency,[2],inactive
CC1CCC2(C(=O)O)CCC3(C)C(=CCC4C5(C)CCC(OC(=O)/C=C/c6ccccc6)C(C)(C)C5CCC43C)C2C1C (configuration not stated),Potency,[1],inactive
same,Potency,[2],inactive
same,Potency,[3],inactive
OC[C@H]1O[C@@H](Oc2ccccc2)[C@H](O)[C@@H](O)[C@@H]1O,Potency,[1],inactive
same,Potency,[2],inactive
same,Potency,[3],inactive
COc1cc2occc2c(O[C@@H]2O[C@H](CO)[C@@H](O)[C@H](O)[C@H]2O)c1CCC(=O)O,Potency,[1],inactive
same,Potency,[2],inactive
same,Potency,[3],inactive
CC1(C)CC[C@]2(C(=O)O)CC[C@]3(C)C(=CCC4[C@@]5(C)CC[C@H](O[C@@H]6O[C@H](CO)[C@@H](O)[C@H](O)[C@H]6O[C@@H]6O[C@H](CO)[C@@H](O)[C@H](O)[C@H]6O)[C@@](C)(CO)C5CC[C@]43C)[C@@H]2C1 (some centres not stated),Potency,[1],inactive
same,Potency,[2],inactive
C[C@@H]1CC[C@]2(C(=O)O[C@@H]3O[C@H](CO)[C@@H](O)[C@H](O)[C@H]3O)CC[C@]3(C)C(=CCC4[C@@]5(C)C[C@@H](O)[C@H](O)[C@@](C)(C(=O)O[C@H]6[C@H](O)C[C@@]7(C)C(CC[C@]8(C)C7CC=C7[C@H]9[C@](C(=O)O[C@@H]%10O[C@H](CO)[C@@H](O)[C@H](O)[C@H]%10O)(CC[C@@H](C)[C@@]9(C)O)CC[C@]78C)[C@@]6(CO)C(=O)O)C5CC[C@]43C)[C@@H]2[C@]1(C)O (some centres not stated),"activity change, negative = inhibition",[1],3.8% [at 12.4 µM]
same,outcome,[2],inactive [at 9.23 µM]
same,"activity change, negative = cell killing",[3],0.118% [at 9.23 µM]
C=C1C[C@]23C[C@H]1CC[C@H]2[C@]1(C)CCC[C@@](C)(C(=O)O)[C@H]1[C@@H]3C(=O)O,Potency,[1],inactive
same,Potency,[2],inactive
same,Potency,[3],inactive
CC1=CC(=O)CC(C)(C)[C@@]1(O)CC[C@@H](C)O[C@@H]1O[C@H](CO)[C@@H](O)[C@H](O)[C@H]1O,Potency,[1],inactive
same,Potency,[2],inactive
same,Potency,[3],inactive
C[C@@H]1O[C@@H](O[C@@H]2[C@@H](O)[C@H](O[C@H]3CC[C@@]4(C)C(CC[C@]5(C)C4CC=C4[C@@H]6CC(C)(C)CC[C@]6(C(=O)O[C@@H]6O[C@H](CO)[C@@H](O)[C@H](O)[C@H]6O)CC[C@]45C)C3(C)C)O[C@H](C(=O)O)[C@H]2O)[C@H](O)[C@H](O)[C@H]1O (some centres not stated),Potency,[1],inactive
same,"activity change, negative = viability loss",[2],-9.85% [at 9.23 µM]
CC(C)CN(C[C@@H](O)[C@H](Cc1ccccc1)NC(=O)O[C@@H]1CO[C@H]2OCC[C@H]21)S(=O)(=O)c1ccc(N)cc1,Potency,[1],inactive
same,Potency,[2],inactive
same,Potency,[3],inactive
C/C1=C\CC[C@H](C)CCO[C@@H]2O[C@H](CO[C@@H]3OC[C@](O)(COC1=O)[C@H]3O)[C@@H](O)[C@H](O)[C@H]2O,Potency,[1],inactive
same,Potency,[2],inactive
same,Potency,[3],inactive
CC1COC2(OC3CC4C5CC(O[C@@H]6O[C@H](C)[C@@H](O[C@@H]7O[C@@H](C)[C@H](O)[C@@H](O)[C@H]7O)[C@H](O)[C@H]6O)C6CC(O)CCC6(C)C5CCC4(C)C3C2C)C(O)C1 (some centres not stated),Potency,[1],inactive
same,Potency,[2],inactive
same,Potency,[3],inactive
COC(=O)C12C(=O)C(C)=C(O)C1(C)C(C)=CC1C3(CO)CCC(O)C(C)(C)C3CCC12C (configuration not stated),Potency,[1],inactive
same,Potency,[2],inactive
same,Potency,[3],inactive
